# HCV inh: qHTS Assay for Inhibitors of Hepatitis C Virus (HCV) | Huh7.5.1 HCVcc-Cre infection, luciferase reporter, 44 h | Potency, µM (top dose mostly 41.8 µM), for the others: top-dose activity change, negative = inhibition, usual class: inhibitors | 340,000 compounds, 3.4% hits; active = well fitted inhibition curve with a large enough effect; inconclusive = small, poorly fitted or top-dose-only effect, or another doubt; inactive = no such curve, though single readings can be large or run the other way; note: potency is the fitted concentration of half-maximal effect
#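 A cell-based infection assay in which seeded cells (1,000 per well) receive test compound after 4 h, are inoculated with HCVcc-Cre at approximately 0.5 moi, and are incubated 44 h before luminescence detection.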
# VACV Venus inh: qHTS for Stage-Specific Inhibitors of Vaccinia Orthopoxvirus: Venus Reporter Primary qHTS; Vaccinia virus Venus reporter expression, fluorescence; Potency, µM (titrated, usually from 36.5 µM), without a hit: top-dose activity change, negative = inhibition, actives largely listed as inhibitors; 330,000 compounds, 0.46% hits; calls by dose curve; tested in A549 cells; note: potency is the fitted concentration of half-maximal effect; nearly all actives have a fitted effect of over 30% in size
# VACV mCherry inh: qHTS for Stage-Specific Inhibitors of Vaccinia Orthopoxvirus: mCherry Reporter Primary qHTS; Vaccinia virus mCherry reporter infection, fluorescence; Potency, µM (titrated, usually from 36.5 µM), inactives show at the top dose activity change, negative = inhibition, hits mostly inhibitors; 310,000 compounds, 0.63% hits; calls by dose curve; tested in A549 cells; note: potency is the fitted concentration of half-maximal effect; nearly all actives have a fitted effect of over 35% in size
# FMDV inh: High Throughput Screening for Foot and Mouth Disease Virus Antivirals; 410,000 compounds, 1.2% hits; Potency, µM (series often up to 57.9 µM), without a hit: top-dose activity change, negative = inhibition, actives largely listed as inhibitors; AID 1159524, 2015; FMDV antiviral cell-based qHTS; calls by dose curve; tested in HEK293T cells; note: read-out not given here; potency is the fitted concentration of half-maximal effect; nearly all actives have a fitted effect of over 45% in size
# HCMV inh: qHTS Assay for inhibitors of the human cytomegalovirus (HCMV). HFF cells, HCMV-luciferase reporter, 72 h; hits give low values. activity change, negative = inhibition, % at 57.5 µM. 410,000 compounds, 4.5% hits. AID 1259415, 2018; in the data active = activity change below about -60%; inconclusive = no clear call, values can overlap the other calls; inactive = above about -39%
#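 Steps: HFFs plated, 16 h 37C; compounds added; HCMV-luciferase added to MOI 1 PFU/cell; 72 h 37C; OneGlo reagent, 5 min room temperature; luminescence read, normalized to controls.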
# Starred values were filed as active, the others as inactive; i = inactive; ? = inconclusive; nt = no result given; ! = a repeat was not active. A selection: hits, their analogues and other compounds. The true share with any hit is near 7.3%. % is set by controls: 0 for no effect and ±100 for the full control effect.
SMILES,HCV inh,VACV Venus inh,VACV mCherry inh,FMDV inh,HCMV inh
CS/C(=C\[N+](=O)[O-])Nc1ccc(OC(F)(F)F)cc1,-23%,nt,nt,-23%,-61*
Cn1c(=O)c2c(nc(NCCCO)n2Cc2cccc(Br)c2)n(C)c1=O,-20%,nt,nt,?,9
O=C(NCc1ccc2c(c1)OCO2)c1nc(S(=O)(=O)Cc2ccccc2)ncc1Cl,?,-29%,-26%,16µM*,-103*
COc1ccc(Cl)cc1NC(=O)NCc1ccccn1,?,-12%,-13%,-5%,-38
COc1ccc(C(=O)N2CCC3(CC2)CN(c2ccc(-c4ccccc4)cc2)C3)cc1,nt,nt,nt,-28%,nt
C[N+]1=CC2=c3c1c(O)c1c(c3=NCC2)C2(C=C(Br)C(=O)C(Br)=C2)CCN1,nt,nt,nt,nt,-102*
Fc1ccc(C(OCCN2CCN(CCCc3ccccc3)CC2)c2ccc(F)cc2)cc1,nt,nt,nt,?,-99*
CN(Cc1ccccc1)c1ncnc2sccc12,8.9µM*,-8%,i,?,0
Cc1nc(SCc2nc3ccccc3[nH]2)c2oc3ccc(Br)cc3c2n1,nt,nt,nt,35µM*,-16
Cc1ccc(C(=O)c2cn(Cc3ccccc3)c3nc(C)ccc3c2=O)cc1,nt,-5%,-3%,-15%,-73*
O=C(/C=C/c1cccc([N+](=O)[O-])c1)NC(=S)Nc1ccc(CN2CCOCC2)cc1,4%,-17%,-4%,?,-72*
COc1ccc(N(CC(=O)N2CCN(c3cccc(C)c3)C(C)C2)S(=O)(=O)c2c(C)n[nH]c2C)cc1 (configuration not stated),-3%,-18%,i,-25%,-77*
C(=N\Nc1nc(N2CCCC2)nc(N2CCCC2)n1)/c1ccncc1,?,-5%,1%,-13%,-8
COC(=O)C1=C(C)N(Cc2cccc(C(F)(F)F)c2)C(=NCc2ccc3c(c2)OCO3)NC1c1ccc(F)cc1 (configuration not stated),nt,nt,nt,nt,-85*
CCCC(=O)N1CCN(c2nc3ccc(Cl)cc3s2)CC1,11µM*,nt,nt,5%,-20
COc1cccc(/C=N/Nc2nc(Nc3ccc([N+](=O)[O-])cc3)nc(N3CCCC3)n2)c1O,?,-28%,4µM*,-7%,?
Cc1cccc(C)c1-c1ccc(CN2C(CC(C)C)C(=O)N(Cc3cn(CC4CCCCC4)nn3)CCS2(=O)=O)cc1 (configuration not stated),6%,-9%,?,-23%,-100*
CCC(C)C(=O)N[C@@H](c1ccccc1)[C@@H](O)C(=O)O[C@H]1C[C@@]2(O)[C@@H](OC(=O)c3ccccc3)C3[C@](C)(C(=O)[C@H](OC(C)=O)C(=C1C)C2(C)C)[C@@H](O)C[C@H]1OC[C@@]31OC(C)=O (some centres not stated),?,-23%,-5%,-18%,21
Cc1c(C(=O)N(C)C)sc2c1c(=O)n(-c1ccccc1C(F)(F)F)c(=O)n2Cc1ccccc1C#N,nt,2%,-8%,-17%,4
COc1ccc(C(O)(CCc2ccccc2)CCN2CCCCC2)cc1 (configuration not stated),32µM*,-14%,-11%,-5%,-29
CCC(=O)NC(=S)Nc1ccc(NC(=O)c2ccc(Br)o2)cc1,?,nt,nt,35%,-103*
Cn1cnc2c(NCc3ccccc3)nc(Cl)nc21,nt,-16%,-8%,nt,nt
O=S(=O)(NCc1cccc(Br)c1)c1ccc(-c2cc(C(F)(F)F)on2)s1,nt,-12%,-12%,-19%,-7
Cn1cnc([N+](=O)[O-])c1Oc1ccccc1,?,?,28µM*,?,-10
COC(=O)c1oc2ccc(Br)cc2c1NC(=O)CCN1CCOCC1,2%,nt,nt,0%,-14
SMILES,HCV inh,VACV Venus inh,VACV mCherry inh,FMDV inh,HCMV inh
CN(C(=O)C1CCCCC1)C1(C)CCS(=O)(=O)C1 (configuration not stated),-5%,-4%,-14%,-3%,-20
O=C(c1ccc(F)cc1)c1cn(Cc2ccccc2F)c2cc3c(cc2c1=O)OCCO3,nt,-9%,-13%,-20%,-37
CCCCCCN1C=C/C(=C\C=C(C#N)C#N)c2ccccc21,?,33%,21%,?,29
COc1ccc(S(=O)(=O)N2CCC(Oc3ccc(-n4cnnn4)cc3)CC2)cc1,nt,-10%,-5%,-7%,-11
COc1ccc(NC(=O)/C(Cl)=C(/Cl)S(=O)(=O)Cc2ccccc2)cn1,3.5µM*,22µM*,nt,20µM*,-105*
CC(C)c1ccc(CN2CCSCC2)cc1,19%,3%,-5%,-28%,-17
COc1cc2c(cc1O)[C@@H]1Cc3ccc(OC)c(O)c3CN1CC2,2.5µM*,-19%,-3%,0%,-15
Cc1ccc(-c2cc(C(=O)Nc3cc(C)on3)c3ccccc3n2)c(C)c1,-16%,-7%,-2%,-21%,-33
CC1CCCN1c1ccnc2cc(Cl)ccc12 (configuration not stated),?,-8%,-13%,-21%,-39
N#C/C(=C/c1ccc(Sc2nc3ccccc3[nH]2)o1)c1ccccc1F,11µM*,nt,nt,?,-102*
O=C(Nc1cccc(S(=O)(=O)C(F)F)c1)c1ccc(S(=O)(=O)N2CCCCC2)cc1,?,?,?,28µM*,?
COc1ccc(CN(C)Cc2c(O)ccc3cc(Br)ccc23)cc1OC,-4%,-14%,?,-4%,-66*
CCCN(C(=O)C1CCCN(c2ncnc3c2nc2n3CCCCC2)C1)c1ccccc1C (configuration not stated),nt,nt,nt,nt,6
CN(C)S(=O)(=O)c1cccc(NC(=O)c2ccc(N3CCCC3=O)cc2)c1,22µM*,nt,nt,-20%,9
Cc1cccc(NC(=O)COC(=O)c2ccccc2SCC(=O)N2CCCC2)c1,1%,-7%,-18%,-9%,-6
C=CCN(c1ccccc1C(=O)NCC(=O)O)S(=O)(=O)c1ccccc1C,26%,0%,-10%,4%,-2
CC(=O)N1CCN(c2nc3ccc(Br)cc3s2)CC1,8%,nt,nt,23%,60
O=C(c1ccco1)N1CCN(C(=O)c2cn(-c3ccccc3)nc2-c2ccccc2)CC1,-19%,nt,nt,23%,135
COc1ccc(S(=O)(=O)N(CC(=O)N(C)Cc2ccccc2)c2ccc(Cl)cc2)cc1,nt,-11%,-7%,5%,-30
CC(=O)c1cccc(NC(=O)c2ccc(Br)o2)c1,-24%,nt,nt,67%,27
Cc1ccccc1Cn1c(=N)n(CC(=O)c2ccc([N+](=O)[O-])cc2)c2ccccc21,7%,-7%,i,-13%,-9
COC(=O)c1c(-c2cccs2)csc1NC(=O)COc1ccc(C(C)(C)C)cc1,nt,-8%,-4%,-22%,-13
CC(C)Oc1ccccc1Oc1ccc2c(-c3ccccn3)noc2n1,nt,nt,nt,nt,-5

# From PubChem BioAssay
